# In PubChem BioAssay (Tox21):
# Values without a mark were called inactive. Inconclusive results are not listed. Where a call stands in place of a potency, no number is given. Active and inactive are the calls of the source. Unless noted, calls follow the shape of the dose curve; as a rule, active = well fitted curve in the direction sought with a large enough effect in the repeat runs; inconclusive = weak or mixed curves; inactive = no such curve, though single readings can be large; an effect the other way counts as inactive or inconclusive.
# Key:
# [1] = qHTS assay to identify small molecule agonists of the TGF-beta/Smad signaling pathway (AID 1346859; active = well fitted activation curve with a large enough effect in the signal ratio in the repeat runs, not every such curve was filed as active; the % refers to the signal ratio; also: series mostly up to about 77 µM)
# In short: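 HEK 293T cells stably carrying a beta-lactamase reporter driven by the Smad binding element were seeded overnight, exposed to DMSO-dissolved compounds for 5 hr at 37 C, 5% CO2, then loaded with FRET substrate for 2 hr at room temperature.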
# [2] = Caspase-3/7 induction in HepG2 cells by small molecules, qHTS assay (AID 1346978); also: nearly all actives have a fitted effect of over 15% in size
# In short: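 Wild-type HepG2 cells, 2,000/well, settled 5 hr at 37 C and 5% CO2, then compound-treated for 17 hr; caspase-3/7 activity read by luminescent Caspase-Glo 3/7 after 30 min at room temperature.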
# [3] = Caspase-3/7 induction in CHO-K1 cells by small molecules, qHTS cell viability counter screen (AID 1346979); also: nearly all actives have a fitted effect of over 35% in size
# In short: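 Wild-type CHO-K1 cells were seeded at 1,500 per well, rested 5hr at 37 C, then exposed to compounds in DMSO. After 16hr, CellTiter-Fluor reagent was added and fluorescence read 1hr later as the viability measure.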
# [4] = Caspase-3/7 induction in CHO-K1 cells by small molecules, qHTS assay (AID 1346980); also: nearly all actives have a fitted effect of over 15% in size
# In short: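 Wild-type CHO-K1 cells exposed to compounds for 17hr at 37 C, 5% CO2. Caspase-3/7 activity then measured by Caspase-Glo 3/7 luminescence after 30min at room temperature.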
# [5] = Caspase-3/7 induction in HepG2 cells by small molecules, qHTS cell viability counter screen (AID 1346981); also: series mostly up to about 92 µM; nearly all actives have a fitted effect of over 30% in size
# In short: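 Wild-type HepG2 cells, 2,000/well, settled 5 hr at 37 C, 5% CO2 before compound addition. Viability read by CellTiter-Fluor fluorescence, reagent added after 16 hr compound exposure, then 1 hr at 37C, in the same wells as the caspase read.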
# [6] = biological target: Nuclear receptor subfamily 1 group I member 2 (Homo sapiens) (UniProt O75469); assay: Human pregnane X receptor (PXR) small molecule agonists, qHTS assay (AID 1346982); also: nearly all actives have a fitted effect of over 35% in size; also: potency is read from the fitted curve at half-maximal effect
# In short: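 PXR-Luc HepG2 reporter cells (CYP3A4-driven luciferase) in 5% charcoal-stripped FBS medium, plated 5 h before compound addition, then treated 24 h at 37C. Luciferase read by ONE-Glo luminescence after 30 min at room temperature.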
# [7] = Human pregnane X receptor (PXR) small molecule agonists, qHTS cell viability counter screen (AID 1346977); also: nearly all actives have a fitted effect of over 50% in size
# In short: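 PXR-Luc HepG2 cells in medium with 5% charcoal-stripped FBS were pre-incubated 5hr, then exposed to compounds for 24hr at 37C. Viability was read in the same wells by CellTiter-Fluor fluorescence, reagent added after 23hr with a 1hr incubation.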
# [8] = biological target: Nuclear receptor subfamily 1 group I member 2 (Rattus norvegicus) (UniProt Q9R1A7); assay: Rat pregnane X receptor (rPXR) activation by small molecules, qHTS assay (AID 1346983); conditions: rPXR luciferase reporter cells, One-Glo luminescence, 24 h; max activation: stronger effect = higher value; also: nearly all actives have a fitted effect of over 20% in size
# In short: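 Cell-based rPXR activation assay: rPXR cells, 2,000 per well, rested 5hr at 37 C, then exposed to compounds in DMSO for 24 hr at 37 C. Luciferase activity read by One-Glo luminescence after 30 min at room temperature.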
# [9] = biological target: Thyrotropin-releasing hormone receptor (Homo sapiens) (UniProt P34981); assay: qHTS assay to identify small molecule antagonists of the thyrotropin-releasing hormone receptor (TRHR) signaling pathway (AID 1346877; active = well fitted inhibition curve with a large enough effect in the repeat runs, not every such curve was filed as active; also: series mostly up to about 51 µM)
# In short: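 TRHR-expressing HEK293 cells loaded with calcium dye for 2 h at 37 C; compounds pre-incubated 5 min at room temperature before TRH challenge at 1 nM final. Intracellular calcium fluorescence read kinetically for 3 min; 15 concentrations in triplicate.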
# [10] = biological target: Thyrotropin-releasing hormone receptor (Homo sapiens) (UniProt P34981); assay: qHTS assay to identify small molecule agonists of the thyrotropin-releasing hormone receptor (TRHR) signaling pathway (AID 1346891; calls by dose curve; also: series mostly up to about 58 µM)
# In short: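 TRHR-expressing HEK293 cells were plated 18 h at 37 °C/5% CO2, loaded with calcium dye 2 h at 37 °C, then given compound in DMSO; fluorescence was read kinetically for 3 min at 1 s intervals.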
# Sequence of Nuclear receptor subfamily 1 group I member 2 (Homo sapiens) (O75469 whole entry, looked up): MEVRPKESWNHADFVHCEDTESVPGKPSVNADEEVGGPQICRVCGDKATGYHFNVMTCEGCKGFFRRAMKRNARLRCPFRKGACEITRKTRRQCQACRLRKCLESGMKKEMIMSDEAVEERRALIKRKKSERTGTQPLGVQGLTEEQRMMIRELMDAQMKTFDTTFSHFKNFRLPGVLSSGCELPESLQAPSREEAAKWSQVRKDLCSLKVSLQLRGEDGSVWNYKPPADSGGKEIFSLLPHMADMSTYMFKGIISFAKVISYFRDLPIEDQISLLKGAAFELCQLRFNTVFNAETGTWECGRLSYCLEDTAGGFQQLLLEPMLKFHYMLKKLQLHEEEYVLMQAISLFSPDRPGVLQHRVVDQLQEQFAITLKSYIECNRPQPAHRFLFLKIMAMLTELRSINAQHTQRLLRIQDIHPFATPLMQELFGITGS
# Sequence of Nuclear receptor subfamily 1 group I member 2 (Rattus norvegicus) (Q9R1A7 whole entry, looked up): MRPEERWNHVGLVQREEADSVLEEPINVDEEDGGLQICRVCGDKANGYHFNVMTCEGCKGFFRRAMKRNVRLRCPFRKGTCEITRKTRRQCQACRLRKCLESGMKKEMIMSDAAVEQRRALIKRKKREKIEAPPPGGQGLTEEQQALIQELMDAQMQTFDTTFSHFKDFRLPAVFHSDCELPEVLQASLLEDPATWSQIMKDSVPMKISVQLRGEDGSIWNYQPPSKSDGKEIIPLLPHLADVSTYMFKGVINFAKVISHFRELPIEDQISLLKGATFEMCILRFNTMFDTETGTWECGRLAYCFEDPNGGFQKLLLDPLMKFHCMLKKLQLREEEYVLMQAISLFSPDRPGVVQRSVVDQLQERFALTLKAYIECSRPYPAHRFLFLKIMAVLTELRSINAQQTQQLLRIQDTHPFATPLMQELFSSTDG
# Sequence of Thyrotropin-releasing hormone receptor (Homo sapiens) (P34981 whole entry, looked up): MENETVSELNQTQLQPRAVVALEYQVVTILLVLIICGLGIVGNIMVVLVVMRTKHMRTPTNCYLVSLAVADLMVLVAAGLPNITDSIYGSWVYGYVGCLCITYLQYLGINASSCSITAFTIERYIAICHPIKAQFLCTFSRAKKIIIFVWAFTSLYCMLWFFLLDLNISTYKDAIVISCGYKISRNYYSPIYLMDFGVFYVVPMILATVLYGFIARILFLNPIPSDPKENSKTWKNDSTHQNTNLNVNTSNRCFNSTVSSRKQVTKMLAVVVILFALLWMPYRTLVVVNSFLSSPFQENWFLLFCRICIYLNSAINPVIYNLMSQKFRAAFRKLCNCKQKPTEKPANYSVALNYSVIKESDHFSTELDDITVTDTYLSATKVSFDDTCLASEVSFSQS
SMILES,outcome [1],outcome [2],Potency [3],outcome [4],outcome [5],Potency [6],outcome [7],max activation [8],outcome [9],Potency [10]
CCOC(=O)c1ccc(N(C)C)cc1,inactive,inactive,inactive,inactive,inactive,54.5 µM (active),,,,
CCCCC(CC)CCC(CC(C)C)OS(=O)(=O)O (stereo not drawn),inactive,inactive,,inactive,inactive,inactive,inactive,-2.27%,,
O=C(O)Cc1c(Cl)ccc(Cl)c1Cl,,inactive,,inactive,inactive,,inactive,,inactive,inactive
Nc1ccc(C(=O)NCC(=O)O)cc1,inactive,inactive,,inactive,inactive,inactive,inactive,-2.15%,,
O=S(=O)(O)c1cc(I)c(O)c2ncccc12,inactive,inactive,,inactive,inactive,inactive,inactive,-0.763%,,
NS(=O)(=O)c1cc2c(cc1C(F)(F)F)NCNS2(=O)=O,inactive,inactive,,inactive,inactive,inactive,inactive,-2.82%,,
Cc1nnc(C(=O)NC(C)(C)c2nc(C(=O)NCc3ccc(F)cc3)c(O)c(=O)n2C)o1,,inactive,inactive,inactive,inactive,inactive,inactive,,inactive,inactive
CC(O)CCCCn1c(=O)c2c(ncn2C)n(C)c1=O (stereo not drawn),inactive,inactive,inactive,inactive,inactive,inactive,,-1.02%,,
C=CC(=O)OCCOCCOCC,inactive,inactive,,,inactive,inactive,inactive,,,
Nc1nc(Cl)cc(Cl)n1,,inactive,,,inactive,inactive,inactive,,,inactive
N#Cc1cc(NC(=O)C(=O)O)c(Cl)c(NC(=O)C(=O)O)c1,inactive,inactive,inactive,inactive,inactive,inactive,,,,
O=C(O)COc1ccc2ccccc2c1,,inactive,,,inactive,inactive,inactive,,inactive,
COC(=O)c1cc(Cl)c(NC(C)=O)cc1OC,inactive,inactive,,inactive,inactive,,inactive,,,
CCOC(=O)[C@H](CCc1ccccc1)N[C@H]1CS[C@H](c2cccs2)CN(CC(=O)O)C1=O,inactive,inactive,inactive,inactive,inactive,inactive,,-2.69%,,
